In test [1] the test system is Human papillomavirus type 1a protein E7 (residues 44-93). Kind of test: HPV1a E7 fragment binders on microarrays, primary screen, biochemical, small-molecule microarray, residues 44-93, 635 nm fluorescence (AID 1108).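 Further: E7 fragment applied at 1 µg/mL in TBST for 1 h at 4 C; score combines spot fluorescence with its signal to noise ratio.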 Conditions: small-molecule microarray binding, fluorescence 635 nm; higher = more signal.
Test [2] can be described thus: modulators of HCV replicon luciferase signal, primary screen, HCV replication inhibitor project, Huh7 cells, luciferase reporter (AID 1109).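 Further: huh7 hepatoma cells harbouring a luciferase neomycin HCV replicon reporter; luciferase luminescence as measure of HCV replicon replication; test concentration not given here.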 The conditions noted are these: 48 h, higher = more signal.
Test [3] has as its target Left-right determination factor 2 (Homo sapiens) (UniProt O00292). Kind of test: LEFTY2 binders on small-molecule microarrays, primary screen, biochemical, small-molecule microarray, 635 nm fluorescence scan (AID 1110). The conditions noted are these: LEFTY2 binding, higher = more signal.
For test [4], the target named is Calmodulin-1 (Homo sapiens) (UniProt P0DP23). Kind of test: CALM1 binders on microarrays, EGTA buffer, profiling panel, biochemical, small-molecule microarray, Cy5-labelled CALM1 (AID 1111).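 Further: labelled calmodulin applied in Tris saline Tween buffer holding calcium plus EGTA and DTT.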 Conditions: Cy5-CALM1 binding fluorescence, higher = more signal.
Test [5] shares this target. Kind of test: calcium-bound CALM1 binders on microarrays, profiling panel, artefact control for SMM control-protein annotation, biochemical, small-molecule microarray, Cy5-labelled CALM1, plus calcium (AID 1112).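 Further: score merges spot fluorescence with signal to noise from triplicate slides.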 The conditions noted are these: Cy5-CALM1 binding fluorescence, higher = more signal.
Test [6] in a line: small-molecule microarray binders of probe aWnt5a, primary screen, biochemical, biotinylated probe, 635/667 nm fluorescence (AID 1113).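 Further: score merges 667 nm fluorescence intensity with signal-to-noise per printed feature.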 The conditions noted are these: higher = more signal.
The nature of test [7]: small-molecule microarray binders of probe aShh, primary screen, biochemical, biotinylated probe, 635/667 nm fluorescence (AID 1114).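 Further: probe is biotin-labelled aShh protein from a stem cell growth factor screen; measures binding of labelled protein to compounds printed on the slide; score merges feature fluorescence at 667 nm with signal-to-noise.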 The conditions noted are these: higher = more signal.
Test [8] can be described thus: small-molecule microarray binders of probe aNog, primary screen, biochemical, biotinylated probe, 635/667 nm fluorescence (AID 1115).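 Further: probe is biotinylated aNog protein used at 0.15 µg/mL for 1 h at 4 C; z-score combines 667 nm fluorescence of each spot with its signal to noise.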 Conditions: higher = more signal.
For test [9], the target named is Torsin-1A-interacting protein 1 (Homo sapiens) (UniProt Q5JTV8). Kind of test: LAP1 binders from COS7 cell lysate, primary screen, small-molecule microarray, 635/667 nm fluorescence (AID 1116). The conditions noted are these: COS7-hLAP1 lysate binding, 635 nm fluorescence, higher = more signal.
Torsin-1A-interacting protein 1 (Homo sapiens), sequence (Q5JTV8 whole entry, looked up): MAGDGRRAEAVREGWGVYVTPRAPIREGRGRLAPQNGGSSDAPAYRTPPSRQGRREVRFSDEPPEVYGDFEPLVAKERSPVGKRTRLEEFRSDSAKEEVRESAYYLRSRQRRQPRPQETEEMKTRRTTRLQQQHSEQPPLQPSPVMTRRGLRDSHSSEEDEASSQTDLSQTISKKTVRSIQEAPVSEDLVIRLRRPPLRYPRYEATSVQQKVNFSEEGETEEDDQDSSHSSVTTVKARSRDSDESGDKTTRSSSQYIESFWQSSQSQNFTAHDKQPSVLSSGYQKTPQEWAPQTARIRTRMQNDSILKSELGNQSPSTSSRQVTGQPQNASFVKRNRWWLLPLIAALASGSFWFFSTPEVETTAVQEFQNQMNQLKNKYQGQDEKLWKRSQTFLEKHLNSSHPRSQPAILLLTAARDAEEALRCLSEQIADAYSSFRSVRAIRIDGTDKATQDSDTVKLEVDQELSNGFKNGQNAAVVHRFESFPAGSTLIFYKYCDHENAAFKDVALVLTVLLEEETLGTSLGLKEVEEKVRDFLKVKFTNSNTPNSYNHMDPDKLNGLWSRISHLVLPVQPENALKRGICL
In test [10] the target is Alpha-bungarotoxin (Bungarus multicinctus) (UniProt P60615). The test can be described thus: alpha-bungarotoxin binders on microarray, profiling panel, artefact control for SMM control protein annotation, biochemical, small-molecule microarray, Alexa647 label, 635/667 nm fluorescence (AID 1117). Conditions: alpha-BTX-A647 binding fluorescence, higher = more signal.
Alpha-bungarotoxin (Bungarus multicinctus), sequence (P60615 whole entry, looked up): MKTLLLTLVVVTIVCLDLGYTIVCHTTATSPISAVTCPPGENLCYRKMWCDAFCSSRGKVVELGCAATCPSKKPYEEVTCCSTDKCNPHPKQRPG
Test [11] addresses Albumin (Bos taurus) (UniProt P02769). Kind of test: bovine serum albumin binders on microarray, profiling panel, artefact control for SMM control protein annotation, biochemical, small-molecule microarray, Alexa647 label, 635/667 nm fluorescence (AID 1118).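 Further: score merges 667 nm emission intensity and signal-to-noise per printed compound spot.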 The conditions noted are these: BSA-A647 binding, fluorescence 635 nm, higher = more signal.
Test [12] is described as follows: small-molecule microarray binders of probe aXIP, primary screen, biochemical, NeuroSMM set, 635/667 nm fluorescence (AID 1119).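 Further: probe is the protein aXip251-270 applied at 1 µg/mL to compound-printed slides; binding of probe to printed compounds measured as 667 nm fluorescence plus signal to noise.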 The conditions noted are these: higher = more signal, called active from +8 up or from −8 down.
Test [13] can be described thus: small-molecule binders of probe aNOTCH3, primary screen, biochemical, small-molecule microarray, 635/667 nm fluorescence (AID 1120).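 Further: probe is a biotin-tagged antibody raised against NOTCH3 rather than NOTCH3 protein; score merges spot fluorescence near 667 nm with spot signal to noise.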 The conditions noted are these: higher = more signal.
A short description of test [14]: small-molecule binders of probe aNOTCH2, primary screen, biochemical, small-molecule microarray, 635/667 nm fluorescence (AID 1121).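 Further: score merges feature fluorescence read at 667 nm with its signal to noise.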 Conditions: higher = more signal.
For test [15], the target named is Carbonic anhydrase 2 (Homo sapiens) (UniProt P00918). Kind of test: CAII small-molecule binders, profiling panel, biochemical, small-molecule microarray, Alexa647-labelled CAII (AID 1122). The conditions noted are these: CAII-A647 binding fluorescence, higher = more signal.
Test [16] can be described thus: COS7 lysate on small-molecule microarray, probe aHis, 635 nm (AID 1123).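 Further: z-score combines 667nm fluorescence intensity with signal-to-noise per printed compound spot.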 The conditions noted are these: COS7 cell lysate, fluorescence, higher = more signal.
A short description of test [17]: compound binding in COS7 lysate, probe aLAP1, primary screen, cell lysate, small-molecule microarray (AID 1124).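 Further: lysate comes from COS7 cells expressing LAP1 and is applied at 0.3 µg/mL; score merges spot fluorescence near 667 nm with signal-to-noise over triplicate slides.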 Conditions: probe aLAP1, fluorescence, higher = more signal.
Test [18] concerns Sam68 (KHDRBS1). The test can be described thus: Sam68 small-molecule binders, primary screen, biochemical, small-molecule microarray, 635 nm fluorescence (AID 1125).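 Further: score merges 667 nm channel intensity with signal to noise over triplicate slides.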 The conditions noted are these: small-molecule microarray binding, higher = more signal.
For test [19], the system named is Chordin-like protein 2 (CHRDL2). The test can be described thus: CHRDL2 small-molecule binders, primary screen, biochemical, small-molecule microarray, 635 nm fluorescence (AID 1126).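 Further: printed compound slides probed with Chrdl2 protein at 4 µg/mL for 1 h at 4 C; score merges 667 nm emission intensity with signal to noise over three replicate slides.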 The conditions noted are these: small-molecule microarray binding, fluorescence 635 nm; higher = more signal.
The target of test [20] is Concanavalin-A (Canavalia ensiformis) (UniProt P02866). The test can be described thus: ConA small-molecule binders, primary screen, artefact control for SMM control protein annotation, biochemical, small-molecule microarray, Alexa647 label, 635 nm (AID 1127).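 Further: z combines 667 nm emission intensity with signal-to-noise across three replicate slides.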 Conditions: ConA-A647 binding fluorescence, higher = more signal.
Concanavalin-A (Canavalia ensiformis), sequence (P02866 whole entry, looked up): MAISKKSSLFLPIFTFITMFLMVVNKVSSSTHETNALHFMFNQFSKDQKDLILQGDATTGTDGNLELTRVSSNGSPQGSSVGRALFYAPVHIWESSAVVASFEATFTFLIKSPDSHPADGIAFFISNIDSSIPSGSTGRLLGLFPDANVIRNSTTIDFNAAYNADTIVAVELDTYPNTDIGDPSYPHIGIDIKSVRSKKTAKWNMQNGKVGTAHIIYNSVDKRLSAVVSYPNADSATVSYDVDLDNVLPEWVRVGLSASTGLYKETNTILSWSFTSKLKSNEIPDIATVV

This note sets out measurements from PubChem BioAssay.

Activity calls are given as the source filed them.

Albumin (Bos taurus), sequence (P02769 whole entry, looked up): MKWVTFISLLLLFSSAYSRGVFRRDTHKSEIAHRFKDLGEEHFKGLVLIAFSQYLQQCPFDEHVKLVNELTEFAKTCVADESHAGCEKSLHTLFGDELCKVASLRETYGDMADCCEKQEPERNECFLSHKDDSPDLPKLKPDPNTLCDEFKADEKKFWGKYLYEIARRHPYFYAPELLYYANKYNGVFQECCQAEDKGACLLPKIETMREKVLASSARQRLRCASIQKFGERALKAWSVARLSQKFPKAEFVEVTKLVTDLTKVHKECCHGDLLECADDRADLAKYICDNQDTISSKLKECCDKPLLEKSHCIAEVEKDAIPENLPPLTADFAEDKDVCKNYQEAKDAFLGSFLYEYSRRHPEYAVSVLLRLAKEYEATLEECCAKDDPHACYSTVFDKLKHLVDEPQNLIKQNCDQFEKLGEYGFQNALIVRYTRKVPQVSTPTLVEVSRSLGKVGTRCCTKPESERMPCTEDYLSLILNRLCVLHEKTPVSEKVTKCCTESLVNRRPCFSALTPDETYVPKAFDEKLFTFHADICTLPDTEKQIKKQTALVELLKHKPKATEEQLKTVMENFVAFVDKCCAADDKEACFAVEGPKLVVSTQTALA
Left-right determination factor 2 (Homo sapiens), sequence (O00292 whole entry, looked up): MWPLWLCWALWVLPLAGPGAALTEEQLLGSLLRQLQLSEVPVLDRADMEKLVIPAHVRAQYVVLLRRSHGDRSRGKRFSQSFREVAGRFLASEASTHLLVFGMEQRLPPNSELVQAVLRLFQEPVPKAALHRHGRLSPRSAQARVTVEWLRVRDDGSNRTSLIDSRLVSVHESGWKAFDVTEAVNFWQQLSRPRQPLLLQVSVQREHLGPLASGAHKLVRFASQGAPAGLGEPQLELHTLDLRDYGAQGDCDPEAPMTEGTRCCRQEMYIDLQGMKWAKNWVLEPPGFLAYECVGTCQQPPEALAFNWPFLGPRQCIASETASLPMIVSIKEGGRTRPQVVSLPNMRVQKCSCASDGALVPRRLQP

Turning to `CCCNC(=O)[C@@]1(Sc2ccc(C)cc2)CC(=O)N(Cc2ccccc2)[C@@H]1c1ccc(CO)cc1I`, the composite z-score was 1.17 in test [1]; -0.045 in test [3]; -0.296 in test [4]; 0.143 in test [5]; -0.0758 in [6]; -0.1 in [7]. Besides, the composite z-score in test [8] was 0.225; in test [9] it was 0.285; in test [10] it was 1.19; in test [11], -0.793; in [13], 0.147; in test [14], -0.115. Further, the composite z-score in test [15] came to 0.405; in test [16] it was 0.644; in test [17], 1.01; in [18], 0.827; in [19] it was 0.678; in test [20], 0.082. This compound also registered a z-score in test [2] of -2.64. Further, in test [12], the composite Z-score is -0.163 (inactive).
On to `O=C1c2ccccc2C(=O)C2CC([C@H]3Oc4ccccc4S(=O)(=O)N4CCC[C@@H]34)=CCC12` (stereo not given in full), for which the composite z-score in test [1] is -0.811; in [3], 0.0197; in test [4], -0.488; in test [5] it was 0.184; in [6] it was -0.124; in [7], -0.0362. Further, the composite z-score is -0.273 in test [8]; 0.123 in [9]; 0.0404 in test [10]; 0.793 in test [11]; -0.122 in test [13]; -0.117 in test [14]. The composite z-score in test [15] was -0.241; in test [16] it was -0.296; in [17], -0.363; in test [18], -0.557; in test [19], 0.139; in test [20] it was -1. Further, the z-score in test [2] was -1.34. Further, the composite Z-score in [12] is 0.251 (inactive).
In the case of `COC(=O)C(CC#Cc1ccc2c(c1)[C@]1(C(=O)N2)[C@H](c2ccc(O)cc2)N2[C@H](c3ccccc3)[C@H](c3ccccc3)OC(=O)[C@H]2[C@@H]1C(=O)O)C(=O)OC`, the composite z-score is 0.69 in [1]; 0.029 in test [3]; 0.351 in test [4]; 0.0474 in test [5]; -0.175 in test [6]; -0.206 in test [7]. Also, the composite z-score in test [8] is -0.124; in test [9] it was -0.347; in test [10], 0.33; in test [11] it was 0.587; in test [13] it was 0.18; in test [14], -0.0891. In addition, the composite z-score in test [15] is 0.766; in test [16], 1.07; in [17], 0.308; in [18], 0.318; in test [19] it was -0.3; in test [20], 0.819. In addition, the z-score in [2] was -0.76. For the same compound, the composite Z-score in test [12] is 0.877 (inactive).
In the case of `C[C@H]1ON(c2ccccc2)[C@@H](c2ccccc2)[C@@H]1C(=O)N1C(=O)OC[C@@H]1c1ccccc1`, the composite z-score was 0.184 in test [1]; 0.521 in test [3]; -0.238 in [4]; -0.162 in test [5]; -0.134 in test [6]; -0.251 in [7]. The composite z-score is -0.0855 in [8]; 0.357 in test [9]; -0.1 in [10]; 0.0537 in test [11]; -0.0493 in test [13]; -0.118 in test [14]. Further, the composite z-score in [15] was 0.259; in test [16], 0.46; in [17] it was -0.0222; in test [18] it was 0.44; in [19], 0.424; in test [20], 0.0565. This compound also registered a z-score in [2] of -0.432. In addition, in [12], the composite Z-score was 1.2 (inactive).
In the case of `[N-]=[N+]=Nc1ccccc1[C@H]1OC(c2ccc(OCCCO)cc2)=N[C@@]1(Cc1ccccc1)C(=O)NCc1ccccc1`, the composite z-score is 1.4 in [1]; 0.364 in [3]; 0.503 in test [4]; -0.171 in [5]; -0.0492 in test [6]; 0.0723 in [7]. The composite z-score is -0.261 in [8]; 0.832 in test [9]; 0.421 in [10]; 0.713 in [11]; 0.256 in [13]; -0.0714 in test [14]. Further, the composite z-score is 0.497 in test [15]; 1.46 in test [16]; 0.112 in [17]; 1.31 in test [18]; 0.125 in test [19]; 1.02 in test [20]. Also, the z-score in [2] was -3.14. For the same compound, in test [12], the composite Z-score was 1.76 (inactive).
